HTT-AS act: HTT-AS promoter activation; HEK293 HTT-AS promoter firefly luciferase reporter, 24 h; response scale: percent change from vehicle, -100% = no light; Potency, µM (titrated, usually from 57.5 µM), inactives show at the highest dose activity change, positive = activation, actives largely listed as activators; 48,000 compounds, 0.24% hits; AID 1508624; further: potency means the concentration at half of the fitted maximal effect; nearly all actives have a fitted effect of over 55% in size
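Firefly luciferase signal from promoter-reporter HEK293 cells was scaled between vehicle (0%) and zero RLU (-100%). Compounds were tested at final concentrations of up to 57.5 uM over 24 h at 37 degrees C. PTC124 at 50 uM final served as control inhibitor.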
TSG101-PTAP inh: blocks PTAP binding to human TSG101, validation. Q99816. Potency, µM (series often up to 115 µM), most hits filed as inhibitors. Fluorescence polarization, FITC-PTAP peptide/Tsg101, 20 min. AID 1347069. 44,000 tested, under 10 active; further: potency means the concentration at half of the fitted maximal effect; 0% is about no effect
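qHTS FP binding, 20 min r.t.: 10 uM Tsg101 domain + 50 nM FITC-PTAP peptide, pH 7.5 HEPES buffer with TCEP and EDTA.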
DRV1 agonist: agonists of human resolvin D1 receptor DRV1 (GPR32) | activation, % at 76.9 µM | CHO-K1 GPR32 beta-arrestin PathHunter luminescence, 90 min; zero percent set by DMSO-only wells | 48,000 compounds, 2.5% hits | O75388;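 active means activation of at least 60% and not above a set upper limit, about 1 call in 100 departs from these limits; inconclusive means activation of 40% to 60%, or above that upper limit; inactive means activation under 40%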; further: 0% is about no effect
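Step 1: seed CHO-K1 GPR32 beta-arrestin cells, 2,500/well, overnight at 37 °C. Step 2: add compounds, 90 min at 37 °C. Step 3: detection reagent, 1 h ambient, then luminescence.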
HTT prom inh: inhibits huntingtin promoter activity; HEK293 HTT promoter firefly luciferase reporter, 24 h; Potency, µM (top dose mostly 57.5 µM), inactives show at the highest dose activity change, negative = inhibition, most hits filed as inhibitors; 48,000 compounds, 0.93% hits; AID 1508623; further: potency means the concentration at half of the fitted maximal effect; nearly all actives have a fitted effect of over 50% in size
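Quantitative HTS used concentration series of up to 57.5 uM final on HEK293 luciferase reporter cells, 24 h at 37 degrees C. Readout was Dual-Glo firefly luminescence.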
B2AR arrestin ag: ADRB2 beta-arrestin recruitment | P07550 | HTLA Tango cells, beta-arrestin recruitment, luciferase luminescence, 18 h | Potency, µM (top dose mostly 46.1 µM), most hits filed as activators | 44,000 tested, under 10 active | AID 1347077;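 further: potency means the concentration at half of the fitted maximal effect; 0% = DMSO and full agonism = EC100 isoproterenol or metaproterenol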
Target sequence (P07550 whole entry, looked up): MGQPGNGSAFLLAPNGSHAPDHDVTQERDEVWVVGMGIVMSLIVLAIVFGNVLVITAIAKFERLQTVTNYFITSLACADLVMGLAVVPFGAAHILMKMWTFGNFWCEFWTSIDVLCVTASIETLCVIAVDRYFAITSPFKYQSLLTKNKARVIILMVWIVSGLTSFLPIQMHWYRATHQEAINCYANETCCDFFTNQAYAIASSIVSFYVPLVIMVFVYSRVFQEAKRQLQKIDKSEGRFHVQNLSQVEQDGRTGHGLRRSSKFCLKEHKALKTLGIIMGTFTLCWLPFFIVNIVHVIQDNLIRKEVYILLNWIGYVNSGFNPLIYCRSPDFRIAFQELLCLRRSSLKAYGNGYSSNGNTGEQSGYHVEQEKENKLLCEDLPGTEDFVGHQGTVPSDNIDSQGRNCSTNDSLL
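Tango cells (recombinant beta2-AR, beta-arrestin, tTA-driven luciferase), 1500/well in DMEM 1% FBS, treated 18 h at 37 °C with compounds up to 46 µM; luciferin mix added, luminescence read after 15 min; %activity curves fitted and curve-classed.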
GALK inhibitor: inhibits human galactokinase. P51570. recombinant GALK, Kinase-Glo ATP luminescence, 1 h. Potency, µM (series often up to 57.5 µM), for the others: top-dose activity, negative = inhibition, most hits filed as inhibitors. 44,000 tested, under 10 active;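 further: plate controls were full GALK reaction for no effect and reaction lacking GALK for full effect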
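Compounds were pinned into ATP buffer, then GALK-galactose mix was added (final 5 nM enzyme, 35 uM ATP, 100 uM galactose, pH 8.0). After 1 h at room temperature, Kinase-Glo Plus was added and luminescence read.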
The depositor's hits bear a star; i = inactive; ? = inconclusive; / = no result given; [ ] = dose if it differs, or a comment. Most compounds without a hit are left out; they make up all but 3.7% or so of the library. Unless noted, the call rests on the fitted dose curve; in most records, active means well fitted curve in the direction sought with a large enough effect; inconclusive means small, poorly fitted or top-dose-only effect, or another doubt; inactive means no such curve, though single readings can be large; an effect the other way counts as inactive or inconclusive.

SMILES | HTT-AS act | TSG101-PTAP inh | DRV1 agonist | HTT prom inh | B2AR arrestin ag | GALK inhibitor
Fc1ccc(-n2ncc3c(NCCC4=CCCCC4)ncnc32)cc1 | 10µM* | i | 39 | 38% | i | -8%
CCc1ccc(-n2nnc(-c3nsc(NC(=O)c4ccccc4Cl)n3)c2C)cc1 | -21% | i | 105* | -34% | i | -2%
Cc1cccc(OCC(=O)Nc2ccc3nc(Nc4cccc(Cl)c4)cc(C)c3c2)c1 | -33% | i | 103* | -26% | i | 1%
CCOc1ccc(CN2CCN(Cc3ccc4c(c3)c3ccccc3n4CC)CC2)cc1 | -58% | i | -9 | 32µM* | i | -4%
COCCn1c(-c2ccccc2)c(C)n2c3c(=O)n(C)c(=O)n(C)c3nc12 | -22% | i | 2 | -18% | i | 9%
CCOc1ccc(C(=O)N2CCN(Cc3cc(=O)n4nc(-c5cccc(OC)c5)sc4n3)CC2)cc1 | 1% | i | 74* | -12% | i | -4%
O=C(CN1C(=O)C2(CCCC2)NC[C@H]1c1cc(F)cc(F)c1)Nc1ccc2c(c1)C[C@@]1(C2)C(=O)Nc2ncccc21 | -11% | / | / | -1% | / | /
COc1cc(OC)cc(C(=O)Nc2ccc(-c3nc4ccccc4s3)c(C)c2)c1 | 25% | i | 11 | 36% | i | -1%
Cc1ccc(CN(C(=O)c2ccc(F)cc2)c2ccccn2)o1 | -13% | i | -38 | 8% | i | 0%
CCOc1ccccc1NC(=O)COC(=O)CC(C)(C)CC1=NS(=O)(=O)c2ccccc2N1 | -43% | i | 83* | ? | i | -1%
COc1ccccc1NC(=O)CC1Sc2ccc(C(F)(F)F)cc2NC1=O (stereo not drawn) | -17% | i | 64* | -4% | i | 2%
CCCc1ccc(C2Sc3ccccc3NC3=C2C(=O)c2ccccc23)cc1 (stereo not drawn) | -53% | i | -61 | 32µM* | i | -10%
Cc1cc(C)cc(NS(=O)(=O)c2ccc3[nH]cc(C(=O)NC4CCCCC4)c(=O)c3c2)c1 | -44% | i | 110* | -30% | i | 0%
C[N+]1(C)[C@@H]2CC(OC(=O)[C@H](CO)c3ccccc3)C[C@H]1[C@H]1O[C@@H]12 (stereo partly drawn) | 14% | / | / | 21% | / | /
O=C(CS(=O)(=O)c1cccc2nsnc12)N1CCN(c2ccc(F)cc2)CC1 | -12% | i | 11 | -15% | i | 5%
CCS(=O)(=O)c1cccc(-c2cc(C(=O)NC3CCN(C)CC3)c(C)c3[nH]c4ncc(C)cc4c23)c1 | -37% | / | / | ? | / | /
O=C(COc1ccc(Cl)cc1)NCCc1csc(-c2cccc(F)c2)n1 | -29% | i | 77* | ? | i | 1%
COc1ccc(N2CCN(S(=O)(=O)c3ccc(F)c(C(=O)Nc4ccccc4Cl)c3)CC2)cc1 | -38% | i | 91* | ? | i | 2%
CCOC(=O)CSc1nc2ccc(NC(=O)COc3ccccc3)cc2s1 | -6% | i | 61* | 1% | i | 7%
COc1ccc(Nc2cc(C)nc(-n3nc(C)cc3C)n2)cc1Cl | -75% | i | -17 | 13µM* | i | -8%
CC(C)NCCCC1(C(N)=O)c2ccccc2-c2ccccc21 | -13% | / | -29 | -1% | / | /
Cc1ccc(-n2ncc3c(N(CCO)Cc4ccccc4)ncnc32)cc1 | ? | i | -6 | 9% | i | -1%
CC(=O)c1ccc(NC(=O)Cn2c(=O)oc3cc(S(=O)(=O)N4CCCCC4)ccc32)cc1 | -9% | i | ? | -6% | i | 6%
Cc1cccc(C(=O)Nc2ccc(-c3nc4ccccc4s3)cc2Cl)c1 | 14% | i | 92* | 28% | i | 2%
Cc1c(Cl)ccc2sc(N3CCN(C(=O)c4ccco4)CC3)nc12 | ? | i | 85* | 21% | i | 1%
SMILES | HTT-AS act | TSG101-PTAP inh | DRV1 agonist | HTT prom inh | B2AR arrestin ag | GALK inhibitor
Cc1nc2c(c(C)nn2-c2ccccc2)c(C)c1CCC(=O)Nc1ccc(F)cc1 | -26% | i | 15 | -16% | i | 7%
c1ccc2c(Oc3nc(Nc4ccc(N5CCOCC5)cc4)c4ncn(C5CCCCC5)c4n3)cccc2c1 | -10% | / | / | 0% | / | /
COc1ccc(C2CC(=O)c3c([nH]c(C(=O)OCc4ccccc4)c3C)C2)cc1 (stereo not drawn) | -21% | i | 31 | -18% | i | -9%
Cc1ccccc1-n1c(Cn2nc(-c3cccc(O)c3)c3c(N)ncnc32)nc2cccc(C)c2c1=O | -42% | / | / | ? | / | /
CCc1nnc(NC(=O)C(=O)c2cc(C)n(-c3ccccc3)c2C)s1 | -50% | i | -2 | ? | i | 1%
CCc1ccc(NC(=O)c2ccc(Cn3nc(N4CCN(c5ccccc5)CC4)ccc3=O)o2)cc1 | -32% | i | 0 | ? | i | 1%
CC(=O)N1CCCc2cc(S(=O)(=O)N3CCCC(C(=O)N4CCN(c5ccccc5)CC4)C3)ccc21 (stereo not drawn) | -24% | i | 16 | 11µM* | i | -7%
CCCCN(c1ccccc1)S(=O)(=O)c1ccc2c(c1)CC(C)N2C(=O)C1CC1 (stereo not drawn) | -38% | i | -25 | ? | i | -7%
COc1cc(N2CCC(C(N)=O)CC2)ccc1Nc1nc(N)c(Cl)c(Nc2ccccc2S(=O)(=O)C(C)C)n1 | -30% | / | / | ? | / | /
COc1cc(C=CC(=O)CC(=O)C=Cc2ccc(O)c(OC)c2)ccc1O | -56%[116 µM] | / | / | ? | / | /
COC(=O)c1c(C)oc2ccc(N(C(=O)c3ccncc3)S(=O)(=O)c3c(C)cc(C)cc3C)cc12 | -38% | i | 13 | ? | i | 0%
O=C(Nc1nnc(-c2ccco2)o1)c1cc(-c2ccccc2)nc2ccccc12 | -11% | / | / | -10% | / | /
O=C(COc1ccccc1F)Nc1ccc2nc(SCCOc3ccccc3)sc2c1 | -20% | i | 99* | -14% | i | 0%
COc1cc2nc(-c3cc(F)ccc3O)nc(N[C@@H]3CNC[C@@H]3C(C)(C)O)c2cc1OC | 5% | / | / | ? | / | /
CN(Cc1ccc(C(C)(C)C)cc1)Cc1cccc2ccccc12 | -15% | / | 68* | 2% | / | /
Cc1ccccc1-c1noc(-c2ccc(N3CCCC3)c([N+](=O)[O-])c2)n1 | -77% | i | 24 | 10µM* | i | -12%
CC(C)OC(=O)C1=CN(C(=O)c2ccc(F)c(F)c2)CC(C)(C)c2c1[nH]c1ccccc21 | -4% | / | / | 11% | / | /
CCOc1ccc(-c2nc(CSCC(=O)NCc3ccc(C)cc3)c(C)o2)cc1 | -77% | i | -9 | 7.1µM* | i | 0%
O=C(NCc1ccc2c(c1)CCN2C(=O)c1ccccc1)Nc1cccc(C(F)(F)F)c1 | -46% | i | 8 | 22µM* | i | 2%

From PubChem BioAssay
